In PubChem BioAssay (NCATS):
Records with an inconclusive call do not appear. The source made the active and inactive calls. The call rests on the fitted dose curve; in most records, active means well fitted curve in the direction sought with a large enough effect; inconclusive means small, poorly fitted or top-dose-only effect, or another doubt; inactive means no such curve, though single readings can be large; an effect the other way counts as inactive or inconclusive.

Key:
[1] = biological target: Cytochrome P450 3A4 (Homo sapiens) (UniProt P08684); assay: qHTS Assay for Inhibitors and Substrates of Cytochrome P450 3A4 (AID 884); further: series mostly up to about 57 µM; nearly all actives have a fitted effect of over 50% in size
Cytochrome P450 3A4 (Homo sapiens), sequence (P08684 whole entry, looked up): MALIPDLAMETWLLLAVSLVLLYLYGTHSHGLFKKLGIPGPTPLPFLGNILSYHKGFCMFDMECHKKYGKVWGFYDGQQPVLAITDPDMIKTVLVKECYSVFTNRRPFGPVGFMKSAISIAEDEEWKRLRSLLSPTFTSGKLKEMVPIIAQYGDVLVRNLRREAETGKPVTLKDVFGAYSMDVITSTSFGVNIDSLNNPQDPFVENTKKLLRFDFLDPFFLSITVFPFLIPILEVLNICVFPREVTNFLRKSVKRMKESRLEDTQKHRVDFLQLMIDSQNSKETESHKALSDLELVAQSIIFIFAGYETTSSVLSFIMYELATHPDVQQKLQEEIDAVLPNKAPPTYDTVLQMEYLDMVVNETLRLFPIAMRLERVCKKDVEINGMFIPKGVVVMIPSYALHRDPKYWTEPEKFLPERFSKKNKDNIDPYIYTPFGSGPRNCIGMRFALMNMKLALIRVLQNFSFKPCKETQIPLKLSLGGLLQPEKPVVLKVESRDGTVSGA
In short: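 Luminescent readout of luciferin produced by CYP3A4 (20 nM) dealkylation of Luciferin-PPXE, 25 uM (its KM). NADPH-driven reaction ran 60 min at RT after 10 min compound preincubation; data scaled to 57 uM ketoconazole as 100% inhibition.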

[2] = Cell Viability - LYMP2-001 (AID 921); further: series mostly up to about 92 µM; nearly all actives have a fitted effect of over 70% in size
In short: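 qHTS, 1536-well; lymphoblastoid cells, 24 hr compound, 37 C; ATP by CellTiter-Glo, 30 min RT; luminescence; Hill-fit AC50.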

[3] = MultiTox-Fluor Cytotoxicity Assay - LYMP1-001 - Dead Cells (AID 946);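 further: cells exposed to compound for 16 h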
In short: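 Seed 2500 LYMP1-001 cells/well, incubate 5 hr at 37 C; add compound, 16 hr at 37 C; add MultiTox-Fluor reagent, 60 min RT; read dead-cell fluorescence Ex/Em=485/520. Normalize to DMSO and 15 uM tetraoctylammonium bromide.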

[4] = MultiTox-Fluor Cytotoxicity Assay - LYMP1-001 - Live Cells (AID 947)
[5] = Cell Viability - LYMP1-002 - Assay at 16 hr (AID 948)
In short: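 Acute cytotoxicity is scored as a concentration-dependent fall in intracellular ATP in a human lymphoblastoid line (LYMP1-002) after 16 hr compound exposure at 37 C, measured by luciferase luminescence.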

[6] = MultiTox-Fluor Cytotoxicity Assay - LYMP1-002 - Live Cells (AID 955);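 further: cells exposed to compound for 16 hours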
In short: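 Cells were seeded at 2500 per well and incubated 5 hr. Compounds were then added for 16 hr at 37 C, followed by MultiTox-Fluor reagent for 60 min at room temperature and fluorescence reading of viable-cell protease signal.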

[7] = MultiTox-Fluor Cytotoxicity Assay - LYMP1-002 - Dead Cells (AID 960);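 further: cells exposed to compound for 16 h at 37 °C; nearly all actives have a fitted effect of over 60% in size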
In short: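 Cells were plated, rested 5 hr, then treated with compound dilution series for 16 hr at 37 C. After adding substrate reagent and 60 min at room temperature, dead-cell protease fluorescence gave concentration-response curves fitted by the Hill equation.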

[8] = MultiTox-Fluor Cytotoxicity Assay - LYMP1-003 - Dead Cells (AID 961);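 further: cells exposed to compound for 16 h at 37 °C; nearly all actives have a fitted effect of over 70% in size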
In short: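 LYMP1-003 lymphoblastoid, 2500 cells/well, 5 hr settle then 16 hr cpd at 37 C; MultiTox-Fluor reagent 60 min RT; Ex/Em 485/520 dead-cell signal; norm. DMSO = 0%, 15 uM tetraoctylammonium bromide = 100%; Hill AC50.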

[9] = MultiTox-Fluor Cytotoxicity Assay - LYMP1-003 - Live Cells (AID 962);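 further: cells exposed to compound for 16 hours at 37 °C; cytotoxic hits lower the live-cell protease signal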
In short: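 Acute cytotoxicity is scored as a drop in live-cell protease activity in human lymphoblastoid LYMP1-003 cells after 16 hr compound exposure at 37 C. AC50 values come from Hill-equation modelling of concentration-response data.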

[10] = Cell Viability - LYMP1-003 - Assay at 24 hr (AID 963)
In short: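 Cytotoxicity is scored as a concentration-dependent fall in ATP-linked luciferase signal in human lymphoblastoid LYMP1-003 cells treated 24 hr at 37 C in complete culture medium.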

[11] = Cell Viability - LYMP1-003 - Assay at 40 hr (AID 964); further: series mostly up to about 92 µM; nearly all actives have a fitted effect of over 60% in size
In short: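 Luminescent ATP signal (CellTiter-Glo) served as the viability read-out after 40 hr compound treatment of human lymphoblastoid LYMP1-003 cells at 37 C. Decreases in ATP were fitted with the Hill equation to give AC50.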

[12] = Cell Viability - LYMP2-003 (AID 965);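 further: cells exposed to compounds for 24 h before reading; nearly all actives have a fitted effect of over 50% in size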
In short: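 Acute cytotoxicity is scored as a concentration-dependent drop in intracellular ATP, measured by luciferase luminescence in human lymphoblastoid cells treated for 24 hours at 37 C. AC50 values derive from Hill-equation modelling.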

[13] = Cell Viability - LYMP2-004 (AID 966); further: nearly all actives have a fitted effect of over 65% in size
In short: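 qHTS cytotoxicity: human lymphoblastoid line, 24 hr compound treatment, 37 C, complete medium. Viability read as cellular ATP via luciferase luminescence; tetraoctylammonium bromide served as positive control.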

[14] = Cell Viability - LYMP2-005 (AID 967); further: series mostly up to about 92 µM
In short: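 qHTS viability screen in LYMP2-005 cells: 24 h at 37 C with compound, ATP luminescence via CellTiter-Glo, AC50 from Hill curves.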

[15] = Cell Viability - LYMP2-011 (AID 969); further: nearly all actives have a fitted effect of over 60% in size
In short: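 In this qHTS cytotoxicity format, compounds are tested across concentrations on human lymphoblastoid cells in complete medium for 24 hours at 37 C. Viability is taken as cellular ATP measured by luciferase luminescence.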

[16] = Cell Viability - LYMP2-013 (AID 970); further: series mostly up to about 92 µM; nearly all actives have a fitted effect of over 55% in size
In short: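 Cytotoxicity is scored as a concentration-dependent drop in intracellular ATP in human lymphoblastoid cells after 24 hr compound exposure at 37 C. ATP is quantified by luciferase luminescence, and AC50 values come from Hill-equation modeling.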

[17] = Cell Viability - LYMP2-015 (AID 971); further: nearly all actives have a fitted effect of over 55% in size
In short: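 Cells are seeded at 2500 per well and incubated 5 hr at 37 C. Compounds are added across a concentration series for 24 hr at 37 C. CellTiter-Glo is added, and luminescence is read after 30 min at room temperature.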

[18] = Cell Viability - LYMP2-017 (AID 972); further: series mostly up to about 92 µM; nearly all actives have a fitted effect of over 55% in size
In short: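 Cytotoxicity is scored as a concentration-dependent drop in cellular ATP in a human lymphoblastoid line after 24 hr treatment at 37 C. Values are AC50s from Hill-equation modelling.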

[19] = Cell Viability - LYMP2-019 (AID 973); further: nearly all actives have a fitted effect of over 55% in size
In short: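 Cytotoxicity is scored as a concentration-dependent drop in cellular ATP after cells (2500/well) receive compound for 24 hr at 37 C. Tetraoctylammonium bromide serves as positive control.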

[20] = Cell Viability - LYMP2-021 (AID 974)
In short: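 Loss of cellular ATP, measured with a luciferase-based CellTiter-Glo readout, serves as the toxicity signal in human lymphoblastoid cells treated for 24 hours at 37 C. Potency is reported as AC50 from a standard Hill model.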

[21] = Cell Viability - LYMP2-023 (AID 975)
In short: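 Steps: seed 2500 human lymphoblastoid cells per well, incubate 5 hr at 37 C, add compound for 24 hr at 37 C, add CellTiter-Glo, hold 30 min at room temperature, read luminescence. AC50 derived by Hill modelling.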

[22] = Cell Viability - LYMP2-025 (AID 976); further: series mostly up to about 92 µM
In short: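 Acute cytotoxicity is scored as a concentration-dependent fall in intracellular ATP, measured by luciferase luminescence, in human lymphoblastoid LYMP2-025 cells exposed to compound for 24 hours at 37 C. AC50 values come from standard Hill fits.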

[23] = Cell Viability - LYMP2-002 (AID 977);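 further: series mostly up to about 92 µM; compound exposure lasted 24 h at 37 °C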
In short: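 In this qHTS viability screen, 2500 human lymphoblastoid cells per well receive compound for 24 hr at 37 C, and luciferase-based ATP luminescence gives the viability signal. Tetraoctylammonium bromide serves as positive control.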

[24] = Cell Viability - LYMP2-008 (AID 980); further: nearly all actives have a fitted effect of over 60% in size
In short: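 Cells seeded at 2500/well and rested 5 hr at 37 C; compounds added over a concentration range and incubated 24 hr at 37 C; CellTiter-Glo added, 30 min at room temperature; luminescence read and AC50 fitted with Hill model.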

[25] = Cell Viability - LYMP2-010 (AID 981); further: nearly all actives have a fitted effect of over 55% in size
In short: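 Steps: seed 2500 LYMP2-010 cells per well; incubate 5 hr at 37 C; add compound; incubate 24 hr at 37 C; add CellTiter-Glo, wait 30 min at room temperature; read luminescence. Concentration-response fitted to Hill equation for AC50.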

[26] = Cell Viability - LYMP2-012 (AID 982)

Measured: Potency

Cc1ccccc1O
inactive: all assays above
